Measurements reported in PubChem BioAssay (NCI).
Values joined by “and” are separate entries in the source; they are usually repeats but may differ in a detail not shown here. Equal entries are not always repeated. About 79,000 compounds went through this panel and 15% of them were active in at least one assay; those are over-represented in the sample as a whole. Unmarked numbers belong to inactive results. Active and inactive are the calls of the source. Rule as the data show it: active = growth inhibition above about 70%; inactive = the rest.

Experiment: NCI Yeast Anticancer Drug Screen. Data for the mlh1 rad18 strain (AID 175)
Conditions: S. cerevisiae mlh1 rad18 strain growth inhibition; at 50.0 µM; stronger effect = higher value
Summary of the method: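 Steps: expose repair-defective yeast to compound; measure growth; express inhibition against vehicle-treated controls.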

Going from `ClCCN(CCCl)c1ccc(C2=Nc3cccc4cccc(c34)N2)cc1` to `COc1cc(N=Nc2cccc(C(=O)O)c2)ccc1N(CCCl)CCCl`, the growth inhibition falls from 5.05% to -23.3%.

Compared with `COc1cc(Cl)c(OP(=O)(OC)OC)cc1Cl`, `N=C(N)SCc1ccc(Cl)c(Cl)c1` (tested in a mixture with another compound) is higher in growth inhibition: 5.75% for the first, 10.7% for the second.

First: c1ccc(CC[n+]2cccc3ccccc32)cc1
Second: O=C(CF)[O][Sb]([O]C(=O)CF)([c]1ccccc1)([c]1ccccc1)[c]1ccccc1
The growth inhibition of the first is lower: -6.85% for the first, 33.8% for the second.

Going from `CCC1(C(C)c2ccccc2)C(=O)NC(=O)NC1=O` (stereo not given) to `CC(=O)CC1(OC(=O)C2C(C=C(C)C)C2(C)C)C(=O)Nc2ccccc21` (stereo not given), the growth inhibition rises from -3.55% to 39.5%.

Going from `CCCCCCOC(=O)c1ccccc1C(=O)OCCCCCC` to `CCC[CH2][Sn]1([CH2]CCC)[O]C(=O)CN=C(C)c2ccccc2[O]1`, the growth inhibition rises from -2.8% to 3.45%.

Going from `S=C=Nc1ccccn1` to `O=NNc1ccc(Br)cn1`, the growth inhibition falls from 21.9% to 4.2%.

Going from `O=C1C=C2c3ccccc3CC(C(=O)O)C2CC1` (stereo not given) to `O=S1(=O)c2ccccc2-c2ccccc21`, the growth inhibition falls from 9% to 5.65%.

First: Cc1ccc(NC2=NCCS2)cc1Cl
Second: O=C(COc1ccc(Cl)c(Cl)c1)Nc1ccc[n+](Cc2ccc(S(=O)(=O)F)cc2Cl)c1
The growth inhibition of the first is higher: 16.1% for the first, 8.5% for the second.

Compared with `Nc1ccc([As](O)O)c(C(=O)O)c1`, `CCN(CC)C(=S)SCc1ccccc1OC(=O)NC` is higher in growth inhibition: -35.6% for the first, -5.95% for the second.

Going from `CC(=O)OCC12CCC(C)=CC1OC1C(N(C)C)C(O)C2(C)C12CO2` (stereo not given) to `C[C@]12Cc3sc(N)nc3C[C@@H]1CC[C@@H]1[C@@H]2CC[C@@]2(C)[C@H]1CC[C@]2(C)O`, the growth inhibition rises from -16.9% to -4.95%.

Compared with `COc1ccc2c3c1O[C@H]1C(Br)C=C[C@H]4[C@@H](C2)N(C)CC[C@]314` (stereo not given in full), `O=C(N1CCCC1)C1(c2cccc(Cl)c2)CCNCC1` is lower in growth inhibition: 8.35% for the first, -20.7% for the second.

First: O=C(NCCc1ccc([N+](=O)[O-])cc1)c1ccc(S(=O)(=O)F)cc1
Second: O=C(c1ccc([N+](=O)[O-])cc1)C1NC1c1ccccc1 (stereo not given)
The growth inhibition of the first is higher: 8.05% for the first, -15.7% for the second.

Compared with `CC1(CCl)COP(=O)(NN)OC1` (stereo not given), `CC1=CC(C(=O)O)P(C)(=O)C1` (stereo not given) is lower in growth inhibition: 5.35% for the first, -10.3% for the second.

Going from `O=C([O-])C(F)(F)C(F)(F)F.[C-]#[O+].[C-]#[O+].[C-]#[O+].[C-]#[O+].[C-]#[O+].[Mn]` to `CC(=O)[O][Pb]([CH3])([CH3])[CH3]`, the growth inhibition falls from -7.25% to -20.8%.

Going from `CCCCC1(C(C)C)C(=O)NC(=O)N(C)C1=O` (stereo not given) to `Cc1cc2[nH]c3c(C#N)c(OC(=O)N(C)C)c(C)c(=O)n3c2cc1C`, the growth inhibition rises from 5.3% to 39%.

Going from `O=C(O)CN(CCN(CC(=O)O)CC(=O)O)CC(=O)O.[Cl][Pd][Cl]` to `CCOP(=O)(OCC)/C(C#N)=C(\C)c1ccco1`, the growth inhibition falls from 62% to -1.2%.

Compared with `[C-]#[O+].[C-]#[O+].[Ni].c1ccc([PH+](CC[PH+](c2ccccc2)c2ccccc2)CC[PH+](c2ccccc2)c2ccccc2)cc1`, `CC(C)CCON=C(N)N` is higher in growth inhibition: -10.2% for the first, 2.55% for the second.

With `CN(C)P(N)(=S)N(C)C` the growth inhibition was -7.05%.

With `C=CC[As](=O)(O)c1ccccc1Cl` the growth inhibition was 99% (active).
For `CN(C)S(=O)(=O)N(SC(F)(Cl)Cl)c1ccccc1`, the growth inhibition was 99% (active).
For `O=NNc1cnccn1`, the growth inhibition was -8.25% and -21.2%.
With `O=C(c1ccccc1)C1C(C(=O)c2ccccc2)N1Cc1ccccc1` (stereo not given) the growth inhibition was -7.8% and 6.65%.
For `CC1(C)N=C(N)N=C(N)N1c1ccc(CCc2cccc(Cl)c2S(=O)(=O)F)c(Cl)c1`, the growth inhibition was 99.5% (active).
